BAZ2B block – blocks human BAZ2B; Q9UIF8; AlphaScreen BAZ2B-H3K14Ac peptide displacement; Potency, µM (top dose mostly 114 µM), inactives show at the highest dose activity change, negative = inhibition, most hits filed as inhibitors; hit rate 4.4% among 360,000; AID 504333; further: on the % scale 0 is the no-effect control and ±100 the full control effect; nearly all actives have a fitted effect of over 60% in size
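Inhibition is scored as reduced AlphaScreen emission. The BAZ2B/b-H3(5-23)K14Ac complex (50 nM each) in PBS pH 7.4, 0.01% Tween-20 meets compound (up to 110 uM) for 30 min at RT before bead addition.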
GLS inh – blocks human kidney-isoform glutaminase activity; Potency, µM (series often up to 45.5 µM), without a hit: top-dose activity change, negative = inhibition, most hits filed as inhibitors; GLS enzymatic activity, qHTS titration; O94925; hit rate 0.21% among 410,000; further: on the % scale 0 is the no-effect control and ±100 the full control effect
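Human kidney-isoform GLS in 45 mM KH2PO4 pH 8.2, 0.02% Tween-20, with compound, started with 1mM L-Glutamine (added stock). Glutamate oxidase/HRP/Amplex red coupled fluorescence read at start and after 30 min at RT.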
JMJD2A Tudor inh – inhibitors of human JMJD2A Tudor domain | AlphaScreen JMJD2A-Tudor / H3K4me3 peptide binding | AID 504339 | Potency, µM (top dose mostly 114 µM), inactives show top-dose activity change, negative = inhibition, actives largely listed as inhibitors | hit rate 4.4% among 390,000; further: on the % scale 0 is the no-effect control and ±100 the full control effect; nearly all actives have a fitted effect of over 50% in size
HP1b binding inh – blocks HP1-beta chromodomain binding to methylated histone tails | P83916 | AlphaScreen HP1-beta / biotin-H3K9me3 peptide binding | Potency, µM (series often up to 114 µM), inactives show top-dose activity change, negative = inhibition, most hits filed as inhibitors | hit rate 0.56% among 390,000 | AID 540317; further: nearly all actives have a fitted effect of over 70% in size
Target sequence (P83916 whole entry, looked up): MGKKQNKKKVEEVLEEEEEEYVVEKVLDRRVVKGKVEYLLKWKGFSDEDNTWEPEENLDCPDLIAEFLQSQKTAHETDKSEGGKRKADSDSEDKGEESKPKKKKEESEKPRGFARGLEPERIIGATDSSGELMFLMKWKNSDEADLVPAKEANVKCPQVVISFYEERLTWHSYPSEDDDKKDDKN
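Compound inhibition of the preformed complex between 50 nM HP1-beta and 50 nM biotinylated H3K9me3 peptide was read by AlphaScreen. Buffer was PBS pH 7.4 with 0.01% Tween-20. Incubations ran 30 min at room temperature, with 10 ug/mL donor/acceptor beads.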
L3MBTL1 block – blocks human L3MBTL1. Q9Y468. AlphaScreen L3MBTL1–H3K9me1 peptide binding. Potency, µM (series often up to 57.1 µM), without a hit: top-dose activity, negative = inhibition, most hits filed as inhibitors. hit rate 0.66% among 230,000. AID 485360; further: on the % scale 0 is the no-effect control and ±100 the full control effect; nearly all actives have a fitted effect of over 60% in size
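L3MBTL1 (50 nM) pre-complexed 30 min with biotinylated H3(1-15)K9me1 peptide (75 nM), then compounds added for 30 min at room temperature; AlphaScreen streptavidin donor/nickel chelate acceptor beads (10 ug/mL final) read after 30 min dark incubation.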
G9a block – G9a (human) methyltransferase inhibition; G9a H3K9 monomethylation, AlphaScreen, 2 h; Potency, µM (doses to about 102 µM), without a hit: at the top dose activity, negative = inhibition, most hits filed as inhibitors; Q96KQ7; AID 504332; hit rate 8.8% among 350,000; further: on the % scale 0 is the no-effect control and ±100 the full control effect; nearly all actives have a fitted effect of over 75% in size
Target sequence (Q96KQ7 913-1193 limits assumed): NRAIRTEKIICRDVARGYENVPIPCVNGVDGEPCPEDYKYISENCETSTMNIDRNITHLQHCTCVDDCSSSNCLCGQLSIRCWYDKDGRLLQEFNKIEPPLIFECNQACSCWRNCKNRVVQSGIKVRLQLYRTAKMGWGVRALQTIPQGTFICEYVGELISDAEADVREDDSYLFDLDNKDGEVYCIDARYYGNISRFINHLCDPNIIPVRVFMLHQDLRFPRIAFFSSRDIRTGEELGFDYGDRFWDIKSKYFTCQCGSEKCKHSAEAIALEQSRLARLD
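Compounds were preincubated with 20 nM G9a for 15 min, after which biotinylated H3K9 peptide (500 nM) and SAM (20 uM) started a 2 h room-temperature reaction. Monomethylated product was quantified by antibody-based AlphaScreen chemiluminescence.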
* hit, by the source's call; [ ] = another dose, or the depositor's remark. Compounds with a hit are over-represented: about 10% of the library has one in this group of screens. The call rests on the fitted dose curve; in most records, active means well fitted curve in the direction sought with a large enough effect; inconclusive means small, poorly fitted or top-dose-only effect, or another doubt; inactive means no such curve, though single readings can be large; an effect the other way counts as inactive or inconclusive. Potency means the concentration at half of the fitted maximal effect.

For COc1ccccc1/C=N/Nc1nc(C)cc(=O)[nH]1 the results were GLS inh 6%.
For CCc1ccccc1NC(=O)c1nn(-c2ccc(C)cc2)c(=O)c2c1c1ccccc1n2C the results were GLS inh -6%, JMJD2A Tudor inh 3%, HP1b binding inh 18% and G9a block 13%[59 µM].
Screening O=C(/C=C/c1ccc(Br)o1)Nc1nnc(C2CC2)s1 returned BAZ2B block -25%, L3MBTL1 block -8% and G9a block 56µM*.
`CCOc1ccc(C(=O)NCCc2csc(-c3cccnc3)n2)cc1` gave BAZ2B block -20%, GLS inh -14%, JMJD2A Tudor inh -7%, HP1b binding inh -2%[57 µM] and G9a block -6%[59 µM].
Screening C=CCOc1cccc(C(=O)N2CCCC(Nc3ccc4c(c3)OCCO4)C2)c1 (stereo not given) returned BAZ2B block 45µM*, GLS inh 18%, JMJD2A Tudor inh inconclusive, HP1b binding inh -13% and G9a block inconclusive.
`CCS(=O)(=O)N1CCC(C(=O)N2CCN(Cc3ccccc3)CC2)CC1` gave BAZ2B block -18%, GLS inh 1%, JMJD2A Tudor inh -10%[57.1 µM], HP1b binding inh 13%, L3MBTL1 block -1%[11.4 µM] and G9a block -7%.
`CCOc1ccc(-c2nc(SC(C(C)=O)C(=O)N(C)C)c3c(=O)n(C)c(=O)n(C)c3n2)cc1` (stereo not given) gave BAZ2B block 5%, GLS inh -4%, JMJD2A Tudor inh -1%, HP1b binding inh 22%[57 µM] and G9a block 0%[59 µM].
COc1ccc(N2CCN(CCNC(=O)c3ccc4c(c3)[nH]c(=S)n3c5ccccc5nc43)CC2)cc1 was read as BAZ2B block inconclusive, GLS inh 3%, JMJD2A Tudor inh inconclusive, HP1b binding inh 5%, L3MBTL1 block -11% and G9a block 50µM*.
Screening CCCNC(=O)c1ccc2c(=O)c(O)c(-c3ccc(C)cc3)[nH]c2c1 returned BAZ2B block 2%, GLS inh 19%, JMJD2A Tudor inh 11%, HP1b binding inh 43% and G9a block 16%[59 µM].
`COC(=O)C1=C(C)OC(N)=C(C#N)C1c1ccc(OC)c(OC)c1OC` (stereo not given) gave BAZ2B block 6%, GLS inh 18%, JMJD2A Tudor inh 5%[57.1 µM], HP1b binding inh 25%, L3MBTL1 block 8% and G9a block -1%[12.7 µM].
COc1ccc(NC2=CC(=O)CC(c3ccc(C)cc3)C2)c(OC)c1 (stereo not given) was read as GLS inh 34%, JMJD2A Tudor inh 79µM* and HP1b binding inh -16%.
For COc1ccc(C(CNC(=O)c2ccc(-c3ccccc3Cl)o2)N2CCOCC2)cc1 (stereo not given) the results were BAZ2B block inconclusive, GLS inh 0%, JMJD2A Tudor inh -35%, HP1b binding inh -9%, L3MBTL1 block -17% and G9a block 45µM*.
For Cc1cccc(NC(=S)NNC(=S)NCc2ccccc2)c1 the results were BAZ2B block -2%, GLS inh 34%, JMJD2A Tudor inh inconclusive, HP1b binding inh -25% and G9a block 0.71µM*.
Screening Cc1csc(CN(C)C(=O)CC2C(=O)NCCN2Cc2ccc(F)cc2Cl)n1 (stereo not given) returned BAZ2B block -17%, GLS inh 0%, JMJD2A Tudor inh -3%, HP1b binding inh 41% and G9a block 22µM*.
For COCCNCCOc1ccccc1-c1ccccc1 the results were BAZ2B block inconclusive, GLS inh 1%, JMJD2A Tudor inh 14µM*, HP1b binding inh inconclusive and G9a block 10µM*.
Screening O=C(C[n+]1ccc(C(=O)N/N=C/c2ccc(O)cc2)cc1)c1ccccc1 returned BAZ2B block inconclusive, GLS inh 2%, JMJD2A Tudor inh -22%, HP1b binding inh 34% and G9a block 14µM*.
Cc1cc(C(=O)Nc2ccc(Nc3ccccc3)cc2)ccc1[N+](=O)[O-] was read as BAZ2B block -25%, GLS inh 16µM*, JMJD2A Tudor inh 10µM*, HP1b binding inh 22µM*, L3MBTL1 block -3%[2.29 µM] and G9a block 8%[0.501 µM].
`CCOC(=O)Cc1csc(NC(=O)Cc2ccccc2)n1` gave BAZ2B block -16%, GLS inh 3%, JMJD2A Tudor inh -9%, HP1b binding inh 27%, L3MBTL1 block -3% and G9a block inconclusive.
For N#CCCn1c(=S)[nH]c2ccccc21 the results were BAZ2B block -3%, GLS inh 19%, JMJD2A Tudor inh -6%[57.1 µM], HP1b binding inh -20% and G9a block 7.1µM*.
Screening CCOC(=O)c1c(C2COc3ccccc3O2)csc1N (stereo not given) returned BAZ2B block inconclusive, GLS inh 8%, JMJD2A Tudor inh inconclusive, HP1b binding inh -16% and G9a block 50µM*.
Screening CCOC(=O)COc1ccc2c(C)c(CCN(CC)CC)c(=O)oc2c1Cl returned GLS inh 25% and G9a block -35%[12.7 µM].
`CC(C)Nc1nc(NC(N)=S)nc(NC(C)C)n1` gave BAZ2B block 0%, GLS inh 3%, JMJD2A Tudor inh -7%, HP1b binding inh 25%, L3MBTL1 block -7% and G9a block 2.5µM*.
`Cc1[nH]n(-c2ncc(-c3ccccc3)s2)c(=O)c1C(c1ccc(Cl)cc1)C(C#N)C#N` (stereo not given) gave BAZ2B block 40µM*, GLS inh -32%, JMJD2A Tudor inh 40µM*, HP1b binding inh inconclusive, L3MBTL1 block -17% and G9a block inconclusive.
`CC1CCN(C(CNS(=O)(=O)c2ccccc2)c2ccccc2)CC1` (stereo not given) gave BAZ2B block -1%, GLS inh 7%, JMJD2A Tudor inh -14%, HP1b binding inh 13%, L3MBTL1 block -9% and G9a block -16%[2.33 µM].
For COc1ccc(CCCC(=O)Nc2cc(C)ccc2OC)cc1 the results were BAZ2B block 6%, GLS inh -1%, JMJD2A Tudor inh 12%, HP1b binding inh 60% and G9a block 79µM*.
`COc1ccc(CNc2ccnc(-c3ccccc3CN(C)C)n2)c(OC)c1` gave G9a block 9%[0.501 µM].
